Assay [1] deals with Transcription factor E2F1 (Homo sapiens) (UniProt Q01094). Kind of assay: ATG_E2F_CIS: Attagene CIS-FACTORIAL HepG2 Assay for human E2F Transcription Factor 1 (AID 2282935). To be noted: HepG2 Attagene cis-reporter, E2F reporter RNA transcripts; actives raise or lower the signal. The method, boiled down: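 Fluorescent RT-PCR products, digested with HpaI for 2 h at 37 C, are separated by capillary electrophoresis. Source RNA comes from transfected HepG2 cultures treated for 24 h.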
Chain of Transcription factor E2F1 (Homo sapiens) (Q01094 whole entry, looked up): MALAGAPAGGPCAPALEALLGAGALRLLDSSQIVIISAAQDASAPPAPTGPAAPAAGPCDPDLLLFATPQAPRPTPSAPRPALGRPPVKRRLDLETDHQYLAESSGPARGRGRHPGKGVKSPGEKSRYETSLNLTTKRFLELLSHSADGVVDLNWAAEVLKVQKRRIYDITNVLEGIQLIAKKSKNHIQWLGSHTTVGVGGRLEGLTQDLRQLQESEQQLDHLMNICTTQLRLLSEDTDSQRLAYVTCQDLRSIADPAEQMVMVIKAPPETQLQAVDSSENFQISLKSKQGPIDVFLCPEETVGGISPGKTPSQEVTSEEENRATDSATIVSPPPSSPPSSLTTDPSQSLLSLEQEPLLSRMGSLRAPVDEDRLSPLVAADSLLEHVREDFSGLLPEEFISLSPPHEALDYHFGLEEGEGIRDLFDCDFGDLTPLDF

Assay [2] in a line: ATG_E_Box_CIS: Attagene CIS-FACTORIAL HepG2 Assay for human Enhancer Box (E-box) (AID 2282936). The note with it: HepG2 E-box cis-reporter transcription, actives raise or lower the signal. The method, boiled down:
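Fluorescent reporter fragments separated by capillary electrophoresis gave the signal; mRNA came from HepG2 cells transfected with cis-element reporters and treated 24 h. Curves fitted bidirectionally relative to DMSO controls.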

Assay [3] can be described thus: ATG_EGR_CIS: Attagene CIS-FACTORIAL HepG2 Assay for human Early Growth Response 1 (EGR1) (AID 2282938). To be noted: HepG2 Attagene CIS-FACTORIAL EGR reporter mRNA; actives raise or lower the signal. The method, boiled down: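 Fluorescent capillary-electrophoresis signal of reporter cDNA fragments serves as read-out. HepG2 cells bear transiently transfected cis-promoter reporter units and are exposed 24 h; gain- or loss-of-signal is fitted against DMSO.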

Assay [4] in a line: ATG_ERE_CIS: Attagene CIS-FACTORIAL HepG2 Assay for Estrogen Response Element (ERE) (AID 2282940). To be noted: HepG2 ERE cis-reporter, Attagene RNA transcript; actives raise or lower the signal. The essentials:
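HepG2 cells transiently transfected with cis-promoter-driven multiplexed reporter transcription units report endogenous TF activity. After 24 h compound exposure, reporter mRNA is quantified by RT-PCR with capillary electrophoresis fluorescence; bidirectional fitting versus DMSO baseline.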

Assay [5] in a line: ATG_Ets_CIS: Attagene CIS-FACTORIAL HepG2 Assay for human Erythroblast Transformation Specific (ETS) (AID 2282941). To be noted: HepG2 ETS cis-reporter transcription, actives raise or lower the signal. The essentials:
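Bidirectional fit versus DMSO of reporter mRNA signal, detected by RT-PCR and capillary electrophoresis in HepG2 cells transiently transfected with cis-element reporters and dosed 24 h.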

The target in assay [6] is Hepatocyte nuclear factor 3-beta (Homo sapiens) (UniProt Q9Y261). Kind of assay: ATG_FoxA2_CIS: Attagene CIS-FACTORIAL HepG2 Assay for human Forkhead box A2 (FOXA2) (AID 2282942). The note with it: HepG2 cis-reporter transcription factor activity, 24 h; actives raise or lower the signal. The essentials: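 Fluorescence signal of reporter cDNA fragments, separated by capillary electrophoresis, reflects endogenous transcription factor activity in transfected HepG2 after 24 h. Both increases and decreases fitted against DMSO.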
Chain of Hepatocyte nuclear factor 3-beta (Homo sapiens) (Q9Y261 whole entry, looked up, the tested form may be a part): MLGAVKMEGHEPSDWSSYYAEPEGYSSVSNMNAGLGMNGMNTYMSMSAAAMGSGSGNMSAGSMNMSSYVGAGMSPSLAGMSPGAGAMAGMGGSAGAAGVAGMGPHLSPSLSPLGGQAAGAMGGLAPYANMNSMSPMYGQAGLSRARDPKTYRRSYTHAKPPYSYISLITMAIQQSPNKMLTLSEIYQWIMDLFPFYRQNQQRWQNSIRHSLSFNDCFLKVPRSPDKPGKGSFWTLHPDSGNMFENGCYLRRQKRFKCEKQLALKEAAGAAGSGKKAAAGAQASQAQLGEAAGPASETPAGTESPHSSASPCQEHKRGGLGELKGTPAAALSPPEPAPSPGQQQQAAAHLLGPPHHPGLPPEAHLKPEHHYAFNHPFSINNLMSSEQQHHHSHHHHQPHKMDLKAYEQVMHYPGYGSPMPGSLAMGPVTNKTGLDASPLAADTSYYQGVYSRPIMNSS

A short description of assay [7]: ATG_FoxO_CIS: Attagene CIS-FACTORIAL HepG2 Assay for human Forkhead box O (FoxO) (AID 2282943). To be noted: HepG2 Attagene cis-reporter, FoxO element, mRNA; actives raise or lower the signal. The essentials: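 Endogenous transcription factor activity read from multiplexed cis-promoter reporter transcripts in transiently transfected HepG2, 24 h after dosing. Reporter RNA measured via RT-PCR plus capillary electrophoresis of FAM-labeled products; gain or loss relative to DMSO.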

Assay [8] is described as follows: ATG_GATA_CIS: Attagene CIS-FACTORIAL HepG2 Assay for human GATA Binding Protein (AID 2282944). To be noted: HepG2 GATA cis-element reporter, Attagene multiplex mRNA; actives raise or lower the signal. The essentials: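 HepG2 cells transiently transfected with multiplexed cis-element reporter units reflecting endogenous transcription factor activity; reporter mRNA measured after 24 h dosing by RT-PCR, 6-FAM labeling, HpaI digestion and capillary electrophoresis. Bidirectional fitting versus DMSO baseline.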

Assay [9] in a line: ATG_M_61_CIS: Attagene CIS-FACTORIAL HepG2 Assay for M61 Transcription Factor (Internal Marker) (AID 2282937). The note with it: HepG2 Attagene CIS-FACTORIAL M61 internal marker reporter; actives raise or lower the signal. The essentials:
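Using transiently transfected HepG2 liver cells, reporter transcript levels were assessed 24 h post-dosing by RT-PCR and capillary electrophoresis. Changes in either direction were fitted relative to DMSO controls.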

Assay [10] can be described thus: ATG_M_19_CIS: Attagene CIS-FACTORIAL HepG2 Assay for M19 Transcription Factor (Internal Marker) (AID 2282939). To be noted: HepG2 Attagene CIS-FACTORIAL M19 internal marker reporter; actives raise or lower the signal. The essentials: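 HepG2 cells transiently transfected with cis-regulated multiple reporter transcription units were dosed for 24 h; reporter mRNA was quantified by RT-PCR, 6-FAM primer-extension labelling, HpaI digestion and capillary electrophoresis, with bidirectional fitting against DMSO baseline.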

Calls of active or inactive are those of the source. The calls were made as follows: active = hit-call score of the fitted dose curve at least 0.9, where 1 is the maximum; inactive = score below 0.9.

A word on the AC50: it is the concentration giving half of the maximal activity seen.

Regarding `CCCCCCCCCCCCCC(=O)OCC`, the result in assay [1], in [2], in assay [3], in assay [4], in assay [5] and in [6] was inactive. Also, the call in assay [7] and in [8] was inactive.

Turning to `CC(=O)OCC=C(C)CCC=C(C)CCC=C(C)C`, the compound was called inactive in assay [1], in [9] and in assay [3]. Moreover, the AC50 was 183 µM (active) in assay [10]; 25.1 µM (active) in assay [4]; 179 µM (active) in assay [5]; 146 µM (active) in assay [6]; 128 µM (active) in assay [7]; 167 µM (active) in assay [8].

With `O=S(=O)(O)c1cc(S(=O)(=O)O)c2c(N=Nc3ccccc3)c(O)ccc2c1`, the compound was classed as inactive in assay [1], in [2], in assay [3], in assay [10], in [4] and in assay [5]. The result in assay [6], in [7] and in [8] was inactive.

Regarding `CCCc1ccc(N)cc1`, the call in assay [1], in assay [2], in assay [3], in assay [10], in assay [4] and in [5] was inactive. For the same compound, the result in assay [7] and in [8] was inactive.

`CCCCC1CCCCC(=O)O1` (stereo unspecified): the call in assay [1], in assay [2], in assay [3], in assay [4], in [5] and in [6] was inactive. For the same compound, the outcome in assay [7] and in [8] was inactive.

On to `CCCO`, for which the result in [1], in assay [2], in [3], in [10], in assay [4] and in assay [5] was inactive. In addition, the outcome in assay [6], in [7] and in assay [8] was inactive.

For `CCOc1ccc(NC(C)=O)cc1`, the compound was classed as inactive in assay [1], in [2], in assay [3], in assay [10], in [4] and in [5]. Besides, the outcome in [6], in [7] and in assay [8] was inactive.

Regarding `NC(=O)c1cccnc1`, the call in [1], in assay [2], in assay [3], in assay [10], in assay [4] and in assay [5] was inactive. The compound was classed as inactive in [6], in assay [7] and in assay [8].

For the compound `CCCCCCCCCC(=O)OCC`, the compound was classed as inactive in assay [1], in [2], in assay [3], in assay [10], in assay [4] and in [5]. Also, the compound was called inactive in assay [6], in assay [7] and in assay [8].

Regarding `CCCCOCC(C)OCC(C)O` (stereo unspecified), the outcome in [1], in assay [2], in [3], in [10], in assay [4] and in [5] was inactive. The outcome in assay [6], in assay [7] and in assay [8] was inactive.

Turning to `c1ccc(OCCOc2ccccc2)cc1`, the compound was classed as inactive in assay [1], in assay [2], in assay [3], in assay [10], in [4] and in [5]. Also, the outcome in [6], in assay [7] and in assay [8] was inactive.

`Cc1ccncc1`: the call in [1], in [2], in assay [3], in assay [4], in assay [5] and in assay [6] was inactive. Besides, the compound was called inactive in [7].

For the compound `CC1=CC[C@@H](C(C)(C)O)CC1`, the outcome in [1], in assay [2], in [3], in assay [10], in assay [4] and in assay [5] was inactive. The call in assay [6], in assay [7] and in assay [8] was inactive.

For the compound `CCOC(=O)CCCCCCCCC(=O)OCC`, the call in assay [1], in assay [2], in assay [3], in [10], in assay [4] and in [5] was inactive. Besides, the result in assay [7] and in assay [8] was inactive.

Turning to `CC(CCO)CC(C)(C)C` (stereo unspecified), the result in [1], in assay [2], in assay [3], in assay [10], in assay [4] and in [5] was inactive. Besides, the compound was called inactive in [6], in assay [7] and in assay [8].

Take `C=CCOCC(O)CO` (stereo unspecified): the figures for the AC50 in [1] and in assay [8] were 149 µM (active) and 164 µM (active), respectively. The outcome in [2], in assay [3], in assay [4], in [5], in [6] and in [7] was inactive.

Turning to `N=C1N=C(N)c2ccccc21`, the call in [1], in [2], in assay [3], in assay [10], in assay [5] and in assay [6] was inactive. The call in assay [7] and in [8] was inactive. Besides, in [4], the AC50 was 18.1 µM (active).

Source of the values: PubChem BioAssay (EPA / NIEHS).
